PubChem BioAssay AID1159580 (chemical genetic matrix, 2015)
Where “and” joins values, the source holds several entries; their conditions need not be identical. Equal entries are not always repeated. The campaign covered roughly 5,500 compounds. About 2,000 (36%) were called active. Roughly 18% stayed inconclusive and do not appear here. Rule as the data show it: active = normalized growth mostly below about 0.91 (no sharp cut-off); inconclusive = no clear call, values can overlap the other calls; inactive = mostly above about 0.92. This is one part of the list.

Test: chemical genetic growth profiling, strain panel (AID 1159580);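 also: tested at 20 µM; growth read once vehicle control cultures reached saturation at 30 °C; 1 = growth at the plate median or of vehicle wells; lower values mean less growth of the strain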
Settings: S. cerevisiae deletion strains, growth OD

Measured: normalized growth

CN(C)c1ccc(C(=C2C=CC(=[N+](C)C)C=C2)c2ccc(N(C)C)cc2)cc1
active: locus YAL013W, strain DEP1, stronger effect = lower value 0.362 | locus YAL021C, strain ccr4, stronger effect = lower value 0.479 | locus YAL026C, strain drs2, stronger effect = lower value 0.563 | locus YAL030W, strain snc1, stronger effect = lower value 0.453 | locus YBL061C, strain skt5, stronger effect = lower value 0.535 | locus YBR009C, strain hhf1, stronger effect = lower value 0.486 | locus YBR021W, strain FUR4, stronger effect = lower value 0.603 | locus YBR023C, strain chs3, stronger effect = lower value 0.506 | locus YBR171W, strain sec66, stronger effect = lower value 0.717 | locus YBR229C, strain ROT2, stronger effect = lower value 0.353 | locus YBR231C, strain swc5, stronger effect = lower value 0.551 | locus YBR279W, strain paf1, stronger effect = lower value 0.463 | locus YCL011C, strain gbp2, stronger effect = lower value 0.524 | locus YCL016C, strain dcc1, stronger effect = lower value 0.473 | locus YCL029C, strain bik1, stronger effect = lower value 0.507 | locus YCL069W, strain vba3, stronger effect = lower value 0.57 | locus YCR088W, strain abp1, stronger effect = lower value 0.563 | locus YDL005C, strain med2, stronger effect = lower value 0.67 | locus YDL035C, strain GPR1, stronger effect = lower value 0.317 | locus YDL040C, strain nat1, stronger effect = lower value 0.48 | locus YDL074C, strain BRE1, stronger effect = lower value 0.492 | locus YDL101C, strain DUN1, stronger effect = lower value 0.397 | locus YDL185W, strain tfp1, stronger effect = lower value 0.433 | locus YDL192W, strain arf1, stronger effect = lower value 0.462 | locus YDR001C, strain nth1, stronger effect = lower value 0.562 | locus YDR069C, strain doa4, stronger effect = lower value 0.61 | locus YDR101C, strain arx1, stronger effect = lower value 0.486 | locus YDR137W, strain rgp1, stronger effect = lower value 0.77 | locus YDR159W, strain sac3, stronger effect = lower value 0.75 | locus YDR162C, strain NBP2, stronger effect = lower value 0.316 | locus YDR297W, strain sur2, stronger effect = lower value 0.537 | locus YDR318W, strain mcm21, stronger effect = lower value 0.487 | locus YDR334W, strain swr1, stronger effect = lower value 0.578 | locus YDR335W, strain msn5, stronger effect = lower value 0.577 | locus YDR388W, stronger effect = lower value 0.435 | locus YDR392W, strain spt3, stronger effect = lower value 0.658 | locus YDR502C, strain sam2, stronger effect = lower value 0.534 | locus YEL003W, strain gim4, stronger effect = lower value 0.547 | locus YEL037C, strain rad23, stronger effect = lower value 0.565 | locus YEL061C, strain CIN8 (second series), stronger effect = lower value 0.569 | locus YEL061C, strain CIN8, stronger effect = lower value 0.347 | locus YER015W, strain faa2, stronger effect = lower value 0.574 | locus YER016W, strain bim1, stronger effect = lower value 0.494 | locus YER110C, stronger effect = lower value 0.586 | locus YER111C, strain swi4, stronger effect = lower value 0.744 | locus YER155C, strain BEM2 (second series), stronger effect = lower value 0.826 | locus YER155C, strain BEM2, stronger effect = lower value 0.411 | locus YER167W, strain BCK2, stronger effect = lower value 0.334 | locus YFR010W, strain ubp6, stronger effect = lower value 0.614 | locus YGL078C, strain dbp3, stronger effect = lower value 0.493 | locus YGL086W, strain mad1, stronger effect = lower value 0.406 | locus YGL167C, strain pmr1, stronger effect = lower value 0.59 | locus YGL173C, strain kem1, stronger effect = lower value 0.637 | locus YGL227W, strain vid30, stronger effect = lower value 0.561 | locus YGL240W, strain doc1, stronger effect = lower value 0.618 | locus YGL248W, strain PDE1, stronger effect = lower value 0.345 | locus YGL253W, strain hxk2, stronger effect = lower value 0.465 | locus YGR078C, strain PAC10, stronger effect = lower value 0.321 | locus YGR135W, strain pre9, stronger effect = lower value 0.509 | locus YGR229C, strain SMI1, stronger effect = lower value 0.363 | locus YGR252W, strain gcn5, stronger effect = lower value 1.33 [resistant] | locus YHR013C, strain ard1, stronger effect = lower value 0.747 | locus YHR027C, strain rpn1, stronger effect = lower value 0.525 | locus YHR079C, strain IRE1 (second series), stronger effect = lower value 0.476 | locus YHR079C, strain IRE1, stronger effect = lower value 1.26 [resistant] | locus YHR094C, strain hxt1, stronger effect = lower value 0.455 | locus YHR129C, strain ARP1, stronger effect = lower value 0.366 | locus YHR142W, strain chs7, stronger effect = lower value 0.638 | locus YHR200W, strain rpn10, stronger effect = lower value 0.459 | locus YIL066C, strain RNR3, stronger effect = lower value 0.346 | locus YIL073C, strain SPO22, stronger effect = lower value 0.67 | locus YIL125W, strain kgd1, stronger effect = lower value 0.505 | locus YIR030C, strain dcg1, stronger effect = lower value 0.493 | locus YJL092W, strain hpr5, stronger effect = lower value 0.548 | locus YJL095W, strain BCK1 (second series), stronger effect = lower value 0.525 | locus YJL115W, strain asf1, stronger effect = lower value 0.651 | locus YJL129C, strain trk1, stronger effect = lower value 0.795 | locus YJL134W, strain LCB3, stronger effect = lower value 0.349 | locus YJL154C, strain vps35, stronger effect = lower value 0.551 | locus YJL164C, strain tpk1, stronger effect = lower value 0.548 | locus YJL166W, strain qcr8, stronger effect = lower value 0.478 | locus YJL168C, strain set2, stronger effect = lower value 0.448 | locus YJL187C, strain SWE1 (second series), stronger effect = lower value 0.333 | locus YJL187C, strain SWE1, stronger effect = lower value 0.521 | locus YJR043C, strain POL32, stronger effect = lower value 0.373 | locus YJR066W, strain TOR1, stronger effect = lower value 0.0572 | locus YKL009W, strain mrt4, stronger effect = lower value 0.538 | locus YKL068W, stronger effect = lower value 0.431 | locus YKL085W, strain MDH1 (second series), stronger effect = lower value 0.429 | locus YKL085W, strain MDH1, stronger effect = lower value 0.429 | locus YKL160W, strain elf1, stronger effect = lower value 0.44 | locus YKR001C, strain vps1, stronger effect = lower value 0.514 | locus YKR026C, strain gcn3, stronger effect = lower value 0.573 | locus YKR091W, strain srl3, stronger effect = lower value 0.536 | locus YLL001W, strain dnm1, stronger effect = lower value 0.605 | locus YLL026W, stronger effect = lower value 0.536 | locus YLL041C, strain sdh2, stronger effect = lower value 0.468 | locus YLR027C, strain aat2, stronger effect = lower value 0.449 | locus YLR058C, strain SHM2, stronger effect = lower value 0.364 | locus YLR102C, strain apc9, stronger effect = lower value 0.449 | locus YLR113W, strain HOG1, stronger effect = lower value 1.5 [resistant] | locus YLR221C, strain rsa3, stronger effect = lower value 0.457 | locus YLR258W, strain gsy2, stronger effect = lower value 0.527 | locus YLR262C, strain YPT6 (second series), stronger effect = lower value 0.65 | locus YLR268W, strain sec22, stronger effect = lower value 0.553 | locus YLR320W, strain mms22, stronger effect = lower value 0.558 | locus YLR330W, strain CHS5, stronger effect = lower value 0.355 | locus YLR342W, strain FKS1 (second series), stronger effect = lower value 0.388 | locus YLR342W, strain FKS1, stronger effect = lower value 0.499 | locus YLR370C, strain arc18, stronger effect = lower value 0.564 | locus YLR371W, strain rom2, stronger effect = lower value 0.489 | locus YLR384C, strain iki3, stronger effect = lower value 0.486 | locus YLR418C, strain cdc73, stronger effect = lower value 0.769 | locus YML016C, strain PPZ1, stronger effect = lower value 0.345 | locus YML032C, strain rad52, stronger effect = lower value 0.583 | locus YML120C, strain ndi1, stronger effect = lower value 0.554 | locus YML124C, strain tub3, stronger effect = lower value 0.48 | locus YMR058W, strain fet3, stronger effect = lower value 0.59 | locus YMR078C, strain ctf18, stronger effect = lower value 0.546 | locus YMR125W, strain sto1, stronger effect = lower value 0.617 | locus YMR129W, stronger effect = lower value 0.505 | locus YMR205C, strain PFK2, stronger effect = lower value 0.688 | locus YMR223W, strain ubp8, stronger effect = lower value 0.524 | locus YMR231W, strain pep5, stronger effect = lower value 0.558 | locus YMR307W, strain GAS1, stronger effect = lower value 0.562 | locus YNL067W, strain RPL9B, stronger effect = lower value 0.315 | locus YNL071W, strain lat1, stronger effect = lower value 0.573 | locus YNL183C, strain NPR1, stronger effect = lower value -0.00369 | locus YNL209W, strain ssb2, stronger effect = lower value 0.435 | locus YNL233W, strain BNI4, stronger effect = lower value 0.338 | locus YNL248C, strain rpa49, stronger effect = lower value 0.6 | locus YNL250W, strain rad50, stronger effect = lower value 0.597 | locus YNL271C, strain bni1, stronger effect = lower value 0.458 | locus YNL298W, strain CLA4, stronger effect = lower value 0.511 | locus YNL307C, strain MCK1, stronger effect = lower value 0.521 | locus YNL322C, strain KRE1 (second series), stronger effect = lower value 0.626 | locus YNL322C, strain KRE1, stronger effect = lower value 0.318 | locus YNR049C, strain mso1, stronger effect = lower value 0.547 | locus YNR052C, strain pop2, stronger effect = lower value 0.497 | locus YOL147C, strain pex11, stronger effect = lower value 0.501 | locus YOR001W, strain rrp6, stronger effect = lower value 0.55 | locus YOR061W, strain CKA2, stronger effect = lower value 0.335 | locus YOR069W, strain VPS5, stronger effect = lower value 0.33 | locus YOR070C, strain gyp1, stronger effect = lower value 0.466 | locus YOR080W, strain dia2, stronger effect = lower value 0.569 | locus YOR083W, strain WHI5, stronger effect = lower value 0.547 | locus YOR106W, strain vam3, stronger effect = lower value 0.505 | locus YOR136W, strain idh2, stronger effect = lower value 0.549 | locus YOR144C, strain elg1, stronger effect = lower value 0.483 | locus YOR184W, strain ser1, stronger effect = lower value 0.604 | locus YOR231W, strain MKK1, stronger effect = lower value 1.28 [resistant] | locus YOR265W, strain rbl2, stronger effect = lower value 0.469 | locus YOR270C, strain vph1, stronger effect = lower value 0.762 | locus YOR290C, strain snf2, stronger effect = lower value 0.636 | locus YOR316C, strain cot1, stronger effect = lower value 0.454 | locus YPL051W, strain arl3, stronger effect = lower value 0.488 | locus YPL055C, strain LGE1, stronger effect = lower value 0.408 | locus YPL078C, strain atp4, stronger effect = lower value 0.643 | locus YPL106C, strain sse1, stronger effect = lower value 0.77 | locus YPL240C, strain hsp82, stronger effect = lower value 0.466 | locus YPL241C, strain CIN2, stronger effect = lower value 0.316 | locus YPL256C, strain CLN2, stronger effect = lower value 1.48 [resistant] | locus YPR119W, strain clb2, stronger effect = lower value 0.472 | locus YPR141C, strain kar3, stronger effect = lower value 0.559 | locus YPR163C, strain tif3, stronger effect = lower value 0.517 | locus YPR167C, strain met16, stronger effect = lower value 0.49 | strain wtn01, stronger effect = lower value 0.535
0.406 (active) and 1.08 (inactive): locus YJL095W, strain BCK1, stronger effect = lower value
inactive: locus YDR195W, strain ref2 1.06 | locus YLR039C, strain RIC1, stronger effect = lower value 0.713 | locus YLR262C, strain YPT6, stronger effect = lower value 0.753 | locus YLR357W, strain rsc2, stronger effect = lower value 1.04 | locus YOL012C, strain htz1 1.5
0.364 (active) and 1.08 (inactive): locus YHR030C, strain SLT2, stronger effect = lower value
